# In PubChem BioAssay (Tox21):
# Several values for one entry are separate records, joined by “and”; a condition that tells them apart may be missing. Equal values may be shown once. Inconclusive results are not listed. Entries that show only a call come without a potency. Some compounds were tested as several samples or in several runs, with calls that do not always agree. A number with no mark means an inactive call. Activity calls are given as the source filed them. The call rests on the fitted dose curve; in most records, active means well fitted activation curve with a large enough effect in the repeat runs; inconclusive means weak or mixed curves; inactive means no such curve, though single readings can be large or run the other way.
# Molecular target: Nuclear receptor subfamily 1 group I member 3 (Homo sapiens) (UniProt Q14994)
# Experiment: qHTS assay to identify small molecule agonists of the constitutive androstane receptor (CAR) signaling pathway (AID 1224839); further: nearly all actives have a fitted effect of over 15% in size;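 on activation: HepG2 cells stably carrying human CAR and a CYP2B6 luciferase reporter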
# Conditions: HepG2 hCAR CYP2B6-luciferase, agonist mode, 24 h; series mostly up to 92.4 µM; activation: at the top concentration
# Source text: National Center for Advancing Translational Sciences [NCATS] NIH Chemical Genomics Center [NCGC] U.S. Environmental Protection Agency [EPA] National Institutes of Environmental Health Sciences [NIEHS] National Toxicology Program [NTP] Assay overview: The constitutive androstane receptor (CAR) is a nuclear receptor which regulates multiple drug metabolizing enzymes (DMEs) and transporters. Activating CAR will generally increase the transcription and subsequent translation of CYP2B6 and CYP3A4. These two DMEs represent about 50% of the drug metabolizing potential in the body. […] Recently, there have also been studies performed indicating CARs role in energy metabolism and cancer therapy. Therefore, inducing CARs activity could have a potential effect on diabetes and cancer. Identifying environmental toxins and compounds which modulate CAR, through the use of the Tox21 10K compound collection, will be an important step in determining the toxicity and potential therapeutic effects these factors will have on the human body.
# Assay Protocol Summary: A double-stable (hCAR and CYP2B6-2.2kb) transfected cell line, derived from human hepatoma (HepG2) cells, was utilized for the duration of the quantitative high-throughput screens. The HepG2-CYP2B6-hCAR cells suspended in DMEM culture medium supplemented with 10% FBS, 5 ug/mL blasticidin, 0.5 mg/mL geneticin, 100 U/mL penicillin and 100 ug/mL streptomycin were dispensed at 2500 cells/4 uL/well in 1536-well white solid bottom plates using a Multidrop Combi. After the assay plates were incubated at 37 C/5% CO2 for 4 hrs, 23 nL of compounds at 15 concentrations (from 5-48 columns) or positive control (from 1 to 4 columns) were transferred to the assay plates using a Pintool station. One uL of PK11195, was added using a Flying Reagent Dispenser to generate a final concentration of 0.75 uM PK11195 inside each well. After a 24 hr incubation period at 37 C/5% CO2, four uL of ONE-Glo reagent was added into the assay plates using a Flying Reagent Dispenser. After a 30 min incubation period at room temperature, the luminescence intensity in the assay plates was measured using a ViewLux plate reader.
# Potency means the concentration at half of the fitted maximal effect.
# Chain of Nuclear receptor subfamily 1 group I member 3 (Homo sapiens) (Q14994 whole entry, looked up): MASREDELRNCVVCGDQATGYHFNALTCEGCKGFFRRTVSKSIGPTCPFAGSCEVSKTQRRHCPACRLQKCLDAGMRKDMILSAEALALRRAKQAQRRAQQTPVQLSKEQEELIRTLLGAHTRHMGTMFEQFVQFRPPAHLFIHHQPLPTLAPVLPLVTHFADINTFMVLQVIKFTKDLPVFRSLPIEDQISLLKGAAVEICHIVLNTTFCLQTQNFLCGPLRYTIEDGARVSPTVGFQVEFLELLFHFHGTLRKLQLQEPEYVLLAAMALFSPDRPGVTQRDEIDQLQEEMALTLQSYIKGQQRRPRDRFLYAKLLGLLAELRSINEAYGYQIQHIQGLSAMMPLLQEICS
Structure (SMILES),Potency,activation
CN(C)CCC(c1ccccc1)c1ccccn1 (stereo not given),inactive,–
CCC(O)OC(O)CC (stereo not given),inactive,–
O=C(O)c1cc(O)c(O)c(O)c1,inactive,–
C[C@H]1C[C@H]2[C@@H]3CCC4=CC(=O)C=C[C@]4(C)[C@@]3(F)[C@@H](O)C[C@]2(C)[C@@]1(O)C(=O)CO,inactive,–
CCCCCCCCCCCCOCCO,–,10.7% [at 42.5 µM]
CCCSc1ccc2nc(NC(=O)OC)[nH]c2c1,9.44 µM (active),–
O=c1[nH]c(=O)n([C@H]2C[C@H](O)[C@@H](CO)O2)cc1Br,7.81 µM (active) and 10.6 µM (active),–
CCCCCC(N)=O,inactive,–
O=C=NCCCCCCN=C=O,inactive,–
O=C(O)c1ccc(C(=O)O)cc1,inactive,–
ON=C1CCCCC1,inactive,–
CC(C)c1ccc(S(=O)(=O)O)cc1,inactive,–
CCCCCC/C(C=O)=C\c1ccccc1,inactive,–
O=C1CCC(N2C(=O)c3ccccc3C2=O)C(=O)N1 (stereo not given),inactive,–
O=C(O)c1ccccc1C(c1ccc(O)cc1)c1ccc(O)cc1,–,8.36%
Cc1occc(=O)c1O,inactive,–
CC(=O)Nc1ccccc1,inactive,–
CC(C)(N)CO,inactive,–
Cc1cccnc1,inactive,–
Oc1cccc2ccccc12,62.8 µM (active) and 61.1 µM (active),–

Structure (SMILES),Potency,activation
COc1ccc(NC(C)=O)cc1N,inactive,–
CC(=O)CC(=O)Nc1ccccc1C,inactive,–
CCCCCCCCCCCCc1ccccc1,inactive,–
CCCCCC1=CCCC1=O,inactive,–
CCCCCCCCC/C=C/CC1CC(=O)OC1=O (stereo not given),inactive,–
O=[N+]([O-])c1ccc(/C=C/c2ccc([N+](=O)[O-])cc2S(=O)(=O)O)c(S(=O)(=O)O)c1,inactive,–
NNc1nncc2ccccc12,12.2 µM (active),12.7% [at 19 µM]
CCOC(=O)NNc1nncc2ccccc12,inactive,–
CCCCCCCCCCCCS,inactive,–
O=C(O)CC(C(=O)O)C(CC(=O)O)C(=O)O (stereo not given),inactive,–
O=C(CC(C(=O)OC1CCCCC1)S(=O)(=O)O)OC1CCCCC1 (stereo not given),inactive,–
OC[C@H]1O[C@@](CO)(O[C@H]2O[C@H](CO)[C@@H](O)[C@H](O)[C@H]2O)[C@@H](O)[C@@H]1O,inactive,–
C#CCN(C)Cc1ccccc1,inactive,–
CC(=O)OCC(=O)[C@@]12N=C(C)O[C@@H]1C[C@H]1[C@@H]3CCC4=CC(=O)C=C[C@]4(C)[C@H]3[C@@H](O)C[C@@]12C,inactive,–
O=C(OCCOCCOC(=O)c1ccccc1)c1ccccc1,inactive,–
OCCOCCOCCO,inactive,–
C[Si](O[Si](C)(C)C)O[Si](C)(C)C,inactive,–
CC1CCC(C(C)C)C(O)C1 (stereo not given),inactive,–
CCCCCCCC(=O)OC,inactive,–
